Source: ChEMBL document CHEMBL3988442, “University of Dundee, Small-Polar-MMV Screening Library” (2021)
In all, about 48,000 compounds went through this assay and about 13,000 (27%) showed an effect of 50% or more. The list shows a part of the results.

What follows are molecules tested on Wolbachia pipientis (assay: Anti-Wolbachia Cell-Based Screen). Conditions: 5 µM.
Format: functional
Set-up: scale not given: in the data most compounds retested in dose-response had high values

Point of comparison: Fc1ccc(OCc2nnc([C@H]3CCN(Cc4ccccn4)C3)o2)cc1, “Percent Effect” value 11.6%. Against it:
- CCc1ncncc1C(=O)NCCNC(=O)c1ccc(C)c(F)c1 — higher, 24%
- CC1CN(c2cc(CNCc3cccc4c3OCCO4)ccn2)CCO1 (centres undefined) — lower, -31.92%
- c1cc(CNCc2ccnc(N3CCOCC3)c2)c2c(c1)OCCCO2 — higher, 13.14%
- c1cc(CNCc2cccc3c2OCCO3)cc(Cn2cncn2)c1 — higher, 82.82%
- CCN(Cc1nc2c(cnn2C)c(=O)[nH]1)Cc1ccco1 — higher, 83.36%
- CN(Cc1nc2c(cnn2C)c(=O)[nH]1)Cc1ccco1 — higher, 90.92%
- Cc1occc1CN(C)Cc1nc2c(cnn2C)c(=O)[nH]1 — lower, 0.5275%
- CCN(Cc1nc2c(cnn2C)c(=O)[nH]1)Cc1cccs1 — higher, 17.21%
- COCCN(Cc1nc2c(cnn2C)c(=O)[nH]1)Cc1ccco1 — lower, 0.2947%
- Cc1ccc(CN(C)Cc2nc3c(cnn3C)c(=O)[nH]2)o1 — lower, 10.6%
- CCN(CC)CCn1cnc(-c2ccccc2)c1-c1ncc[nH]1 — lower, -14.65%
- COc1c(CNC2(c3noc(C)n3)CCC2)c(C)nn1C.Cl — lower, -0.07917%
- CCc1nc(C)c(C(C)N(C)CCc2ccncc2)s1 (centres undefined) — lower, 1.512%
- CNC(=O)C1(c2cnccn2)CCCN1C(=O)c1ccccc1C (centres undefined) — higher, 116.1%
- CNC(=O)C1(c2cnccn2)CCCN1C(=O)c1cccnc1OC (centres undefined) — higher, 97.1%
- CNC(=O)C1(c2cnccn2)CCCN1C(=O)c1ccccc1OC (centres undefined) — lower, 2.763%
- COCCC1(CO)CCCN(C(=O)c2cccnc2OC)C1 (centres undefined) — lower, -0.7359%
- CNC(=O)C1(c2cnccn2)CCCN1C(=O)c1ccccc1F (centres undefined) — higher, 99.27%
- CNC(=O)C1(c2cnccn2)CCCN1C(=O)c1c(F)cccc1F (centres undefined) — higher, 94.23%
- O=C1CCC2(CCCN(C(=O)c3cnccn3)CC2)N1 (centres undefined) — lower, -28.51%
- CN(CC(=O)N1CCN(c2ccccc2F)CC1)c1cnccn1 — lower, 4.093%
- O=C1CCCC2(CCN(C(=O)c3cnccn3)CC2)N1 — lower, -3.096%
- CCC(CC)n1ncc(C(=O)NS(=O)(=O)c2ccsc2)c1C — lower, -0.139%
- CN(Cc1ncnn1C)C(=O)CCn1ccc2ccccc21 — lower, -15.17%
- CN(C)c1ncnc2c1CCN(C(=O)c1sccc1S(N)(=O)=O)C2 — lower, -19.94%
- CN(C)CC(=O)N1Cc2nc(C(=O)NCc3ccncc3)oc2C1 — lower, -11.57%
- O=c1nc(SCc2cccnc2)c2c(n1CCO)CCCC2 — lower, 8.765%
- O=C(N[C@]12CC1CN(C(=O)c1ccco1)C2)c1ccoc1 (some centres undefined) — lower, -22.61%
- CNC(=O)C1(c2cnccn2)CCCN1C(=O)c1ncccc1C (centres undefined) — higher, 109.2%
- CNc1ncccc1C(=O)N1CCCC2(CCN(C)CC2)CC1 — lower, -1.008%
- COCCn1cc2c(n1)C(CNCc1ccsc1)OCC2.O=C(O)C(F)(F)F (centres undefined) — higher, 95.33%
- COCCn1cc2c(n1)C(CNCc1cccc(OC)c1)OCC2.O=C(O)C(F)(F)F (centres undefined) — higher, 125%
- O=C(Cc1ccccn1)NCC1OCCc2cn(CC3CC3)nc21.O=C(O)C(F)(F)F (centres undefined) — lower, -22.67%
- COCCn1cc2c(n1)C(CNCc1nccs1)OCC2.O=C(O)C(F)(F)F.O=C(O)C(F)(F)F (centres undefined) — higher, 108.5%
- Fc1cccc(CNCC2OCCc3cn(CC4CCOCC4)nc32)c1.O=C(O)C(F)(F)F (centres undefined) — lower, -13.58%
- COCCn1cc2c(n1)C(CNCc1ccc(F)cc1)OCC2.O=C(O)C(F)(F)F.O=C(O)C(F)(F)F (centres undefined) — lower, 10.33%
- O=C(O)C(F)(F)F.O=C(O)C(F)(F)F.c1cc(CNCC2OCCc3cn(CC4CC4)nc32)cs1 (centres undefined) — lower, -9.045%
- O=C(O)C(F)(F)F.c1c2c(nn1CC1CCOCC1)C(CNC1CCOCC1)OCC2 (centres undefined) — lower, -44.92%
- O=C(O)C(F)(F)F.O=C(O)C(F)(F)F.O=C(O)C(F)(F)F.c1ccc(Cn2cc3c(n2)C(CNCC2CCOCC2)OCC3)nc1 (centres undefined) — lower, 3.019%
- Cc1ccc(Sc2ccc(CN3CCC4(CC3)NCCNC4=O)o2)cc1 — lower, -3.78%
- CCCN(C)c1ccc(C(=O)Nc2c(C)nn(C(C)C)c2C)cc1 — lower, 9.882%
- Cc1ccc(CNC(=O)c2oc3ccccc3c2CN(C)C)n1C — lower, -0.2654%
- O=C(NC[C@H]1OC[C@@H](NCc2ccccn2)[C@@H]1O)c1ccc(F)cc1 — lower, 4.298%
- CN(Cc1cccc(F)c1)C1CCN(CCc2ccccn2)CC1 — lower, 5.619%
- Cl.O[C@@H]1CN(Cc2ccc(F)c(F)c2)CC[C@H]1NCc1ccccn1 — higher, 84.03%
- Fc1ccc(CNC2CCN(CCc3ccncc3)CC2)cc1F — lower, -3.888%
- Cl.O[C@@H]1CN(Cc2cccc(F)c2)CC[C@H]1NCc1ccccn1 — higher, 63.1%
- COCc1nccc(C2CCCN(Cc3cccc(F)c3)C2)n1 (centres undefined) — lower, -13.68%
- Cl.O[C@@H]1CN(Cc2ccc(F)cc2)CC[C@H]1NCc1ccccn1 — higher, 97.86%
- Cc1[nH]c2ccc(CNC3CCN(Cc4ccccn4)CC3)cc2c1C — lower, -2.213%
- Cc1nccc(-c2ccccc2)c1C(=O)N1CC[C@](C)(O)[C@H](C)C1 — lower, -6.254%
- CC(C)CN(C)S(=O)(=O)c1ccc(Cl)cc1C#N — lower, -10.78%
- CCN(C(=O)Nc1cccnc1OC)C1CC1 — lower, -1.512%
- COc1ncccc1NC(=O)N(CC(C)C)C1CC1 — higher, 114.6%
- COc1ncccc1NC(=O)N(Cc1ccco1)C1CC1 — higher, 106.8%
- COc1cc(CN(C(=O)Nc2cccnc2OC)C2CC2)ccc1O — lower, -7.175%
- CCN(CC)C(=O)C1CCN(C(=O)Nc2cccnc2OC)CC1 — lower, 6.94%
- COc1ncccc1NC(=O)N(Cc1ccc(C(N)=O)cc1)C1CC1 — higher, 99.11%
- CCC(C)C(=O)N(Cc1ccccn1)C1CC1 (centres undefined) — lower, -10.35%
- CN(C)C(CNC(=O)N(Cc1ccco1)C1CC1)c1cccs1 (centres undefined) — higher, 11.82%
- COc1ncccc1NC(=O)N(Cc1ccc(C)o1)C1CC1 — lower, -9.414%
- COc1ncccc1NC(=O)N1CCC(CNC(C)=O)CC1 — lower, 2.478%
- COc1ncccc1NC(=O)N(Cc1ccccn1)C1CC1 — higher, 99.69%
